17 compounds from PubChem BioAssay can be followed below.

Assay [1] relates to XIP peptide (Xip251-270) binding. Put plainly: small-molecule binders of XIP peptide, primary screen, biochemical, small-molecule microarray, fluorescence 635/667 nm, 0.1 µg/mL protein (AID 1182). The note with it: fluorescent protein binding, 635 nm, higher = more signal, called active from +8 up or from −8 down.
The subject of a further assay is XIP peptide (Xip251-270). Put plainly: small-molecule binders of XIP peptide, primary screen, biochemical, small-molecule microarray, fluorescence 635/667 nm, 0.5 µg/mL protein (AID 1183). The conditions noted are these: small-molecule microarray binding, fluorescence 635 nm; higher = more signal.
Assay [2] is described as follows: Plasmodium falciparum growth inhibition, primary screen, strain 3D7, DAPI fluorescence, 100 nL (AID 1184).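 Note: parasites grown inside human red blood cells in medium with human serum.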 The conditions noted are these: P. falciparum 3D7 growth, 3 d, higher = more signal.
The target of assay [3] is Homeobox protein Hox-A13 (Mus musculus) (UniProt Q62424). Put plainly: inhibitors of HoxA13-DNA binding, primary screen, biochemical, fluorescence polarization, labeled oligonucleotide (AID 1185). The note with it: 15 min, higher = more signal, called active from +8 up or from −8 down. A general note: Polarisation of emitted light reports the rotation of a fluorescent probe.
Homeobox protein Hox-A13 (Mus musculus), sequence (Q62424 whole entry, looked up): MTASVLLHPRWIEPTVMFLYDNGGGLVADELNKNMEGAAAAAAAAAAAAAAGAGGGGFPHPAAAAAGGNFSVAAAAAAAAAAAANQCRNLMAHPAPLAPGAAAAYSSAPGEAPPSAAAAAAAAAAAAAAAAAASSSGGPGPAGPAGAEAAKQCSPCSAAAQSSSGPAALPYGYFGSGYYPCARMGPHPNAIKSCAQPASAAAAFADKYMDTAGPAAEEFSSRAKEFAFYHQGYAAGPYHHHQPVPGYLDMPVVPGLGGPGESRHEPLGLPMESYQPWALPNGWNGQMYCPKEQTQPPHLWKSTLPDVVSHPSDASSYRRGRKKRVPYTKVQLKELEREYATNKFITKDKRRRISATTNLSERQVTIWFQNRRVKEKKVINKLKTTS

Assay [4] can be described thus: inhibitors of hydroxyurea-induced Chk1 phosphorylation, primary screen, imaging, HeLa, phospho-Chk1 antibody, percent positive cells (AID 1186). The note with it: hydroxyurea-induced phospho-Chk1 immunofluorescence imaging, higher = more signal.
Assay [5] is described as follows: inhibitors of hydroxyurea-induced Chk1 phosphorylation, primary screen, imaging, HeLa, phospho-Chk1 nuclear intensity (AID 1187). The note with it: hydroxyurea-induced phospho-Chk1 immunofluorescence imaging, higher = more signal.

The structures appear in SMILES notation. The source made the active and inactive calls. Unless noted, the rule behind the calls is not given here.

On to `O=C(NCc1ccccc1)[C@@H]1c2ccccc2C(=O)N(Cc2ccc(OC(F)(F)F)cc2)[C@H]1c1ccc(CO)cc1`, for which the composite z-score was -0.304 (inactive) in assay [1] and 0.56 with XIP peptide (Xip251-270). Also, the z-score in assay [2] was -0.655; in assay [3], -2.53 (inactive); in assay [4], 0.0188 (inactive); in assay [5] it was 0.243 (inactive).

For the compound `[N-]=[N+]=Nc1ccccc1[C@@H]1OC(c2ccc(OCCCO)cc2)=N[C@]1(Cc1ccccc1)C(=O)NCCN1CCOCC1`, the composite z-score in assay [1] is 0.764 (inactive); in the assay with XIP peptide (Xip251-270), 0.441. The z-score in assay [2] is -2.65; in assay [3], -3.81 (inactive); in assay [4], -0.437 (inactive); in assay [5], -0.456 (inactive).

Take `CCCCCC1=C2CNC(CC(C)C)(C(=O)OC)C=C2C(C)C1=O` (configuration not stated): the composite z-score in assay [1] was 0.814 (inactive); in the assay on XIP peptide (Xip251-270), 0.176. Also, the z-score in assay [2] is -0.282; in assay [3] it was -8.08 (active); in assay [4], 1.32 (inactive); in assay [5], 0.856 (inactive).

Regarding `CC(C)(C)N1CC=CC23O[C@@H]4/C=C\CCCOC(=O)C4[C@H]2C(=O)N(CCCCCO)[C@@H]3C1=O` (some centres not stated), the composite z-score was 0.176 (inactive) in assay [1] and -1.03 with XIP peptide (Xip251-270). For the same compound, the z-score in assay [2] is 1.91; in assay [3], -4.34 (inactive); in assay [4], 0.395 (inactive); in assay [5], 0.144 (inactive).

Take `C=C(COC)C(=O)CC[C@@H](OC(=O)c1ccccc1-c1ccccc1C(=O)O)c1ccc(OCCO)cc1`: the composite z-score in assay [1] was 0.264 (inactive); with XIP peptide (Xip251-270) it was 0.666. Moreover, the z-score in assay [2] was -0.61; in assay [3], -5.88 (inactive); in assay [4] it was -0.0419 (inactive); in assay [5] it was 0.0533 (inactive).

On to `C=C(CCCC)/C(=C/C[C@H](OC(=O)c1ccncc1)c1ccc(OCCO)cc1)c1cnc2ccccc2c1`, for which the composite z-score in assay [1] was 1.51 (inactive); with XIP peptide (Xip251-270) it was 0.754. For the same compound, the z-score in assay [2] was -2.94; in assay [3], -2.83 (inactive); in assay [4], -0.658 (inactive); in assay [5], -0.869 (inactive).

Turning to `CN(C)CCCNC(=O)[C@@]1(Cc2ccccc2I)c2ccccc2C(=O)N(C2CCCCC2)[C@H]1c1ccc(CO)cc1`, the results for the composite z-score (in assay [1]; with XIP peptide (Xip251-270)) were 0.645 (inactive) and 0.611, respectively. In addition, the z-score was -1.61 in assay [2], 0.846 (inactive) in assay [3], -0.332 (inactive) in assay [4] and -0.621 (inactive) in assay [5].

As for `C=CCNC(=O)[C@H]1[C@@H]2C(=O)O[C@@H](c3ccccc3)[C@@H](c3ccccc3)N2[C@@H](c2ccc(OCCO)cc2)[C@]12C(=O)Nc1ccc(C#CC3(O)CCCCCC3)cc12`, the composite z-score was 0.38 (inactive) in assay [1] and 0.821 in the assay on XIP peptide (Xip251-270). Besides, the z-score in assay [2] was -2.09; in assay [3], -1.83 (inactive); in assay [4], 0.541 (inactive); in assay [5], 1.15 (inactive).

Consider `CC(C)C(=C=CC[C@H](O)c1ccccc1OCCO)C[C@H](O)COCc1ccccc1`, for which the composite z-score is -0.182 (inactive) in assay [1] and 0.619 in the assay on XIP peptide (Xip251-270). In addition, the z-score is -1.78 in assay [2], -4.94 (inactive) in assay [3], 0.233 (inactive) in assay [4] and -0.371 (inactive) in assay [5].

For `CN(C)CCCNC(=O)[C@@H]1c2ccccc2C(=O)N(Cc2ccccc2C(F)(F)F)[C@H]1c1ccc(CO)cc1`, the values for the composite z-score (in assay [1]; in the assay on XIP peptide (Xip251-270)) were -0.638 (inactive) and 0.0067, respectively. The z-score is -0.944 in assay [2], -2.62 (inactive) in assay [3], -0.316 (inactive) in assay [4] and -0.164 (inactive) in assay [5].

As to `O=C1C[C@@](C(=O)NC2CC2)(c2ccc([N+](=O)[O-])cc2)[C@@H](c2ccc(CO)cc2)N1C1CCCCC1`, the composite z-score in assay [1] was 1.19 (inactive); in the assay on XIP peptide (Xip251-270), 0.662. Moreover, the z-score in assay [2] is -1.39; in assay [3], -3.19 (inactive); in assay [4] it was -0.544 (inactive); in assay [5], -0.979 (inactive).

Take `CCCC[C@H]1OB(O)C[C@H]2C1=C(COc1ccccc1)C[C@H]1C(=O)C=CC(=O)[C@H]12`: the composite z-score in assay [1] is 0.0738 (inactive); in the assay with XIP peptide (Xip251-270), -0.114. For the same compound, the z-score was -0.948 in assay [2], -5.45 (inactive) in assay [3], -0.177 (inactive) in assay [4] and -0.274 (inactive) in assay [5].

Take `COC(=O)[C@@]1(Cc2ccc(F)cc2)[C@H]2c3cc(C(=O)N4CCCC4)n(CCc4ccccn4)c3C[C@H]2CN1C(=O)c1ccccc1`: the composite z-score is 0.405 (inactive) in assay [1] and -0.189 in the assay with XIP peptide (Xip251-270). The z-score in assay [2] is -1.31; in assay [3] it was -4.83 (inactive); in assay [4], 0.227 (inactive); in assay [5] it was 0.247 (inactive).

For the compound `CCCC#C[Si](O[C@H](CC)c1cn(Cc2ccccc2)nn1)(C(C)C)C(C)C`, the composite z-score in assay [1] was -0.249 (inactive); with XIP peptide (Xip251-270), 0.598. The z-score in assay [2] was 0.0331; in assay [3], -0.88 (inactive); in assay [4], -0.074 (inactive); in assay [5], 0.0744 (inactive).

Consider `O=C1C[C@@](C(=O)NCc2ccccc2)(c2ccc([N+](=O)[O-])cc2)[C@@H](c2ccc(CO)cc2)N1C1CCCCC1`, for which the composite z-score in assay [1] is 0.58 (inactive); in the assay on XIP peptide (Xip251-270), 0.607. Moreover, the z-score was 0.469 in assay [2], -2.95 (inactive) in assay [3], -0.53 (inactive) in assay [4] and -0.0661 (inactive) in assay [5].

For `O=C(NCC(O)CO)[C@@]1(CCS(=O)(=O)c2ccccc2)N=C(c2ccc(OCCCO)cc2)O[C@H]1c1ccccc1` (some centres not stated), the composite z-score is 2.08 (inactive) in assay [1] and 0.0777 in the assay with XIP peptide (Xip251-270). The z-score in assay [2] is -2.02; in assay [3] it was -4.76 (inactive); in assay [4] it was -0.579 (inactive); in assay [5], -0.282 (inactive).

`CCCCC(=C=CC[C@H](O)c1ccc(CO)o1)CCO`: the composite z-score in assay [1] was 0.234 (inactive); in the assay on XIP peptide (Xip251-270) it was 0.552. For the same compound, the z-score in assay [2] is 1.13; in assay [3] it was -4.55 (inactive); in assay [4] it was 0.818 (inactive); in assay [5], 0.392 (inactive).
